Source: PubChem BioAssay
SARS PLpro yeast: blocks SARS-CoV papain-like protease in a yeast assay; S. cerevisiae expressing SARS-CoV PLpro, growth rescue; Potency, µM (top dose mostly 32.9 µM), without a hit: at the top dose activity, positive = growth rescue, usual class: activators; 330,000 tested, 0.19% active; note: potency is the fitted concentration of half-maximal effect; 0% is about no effect; nearly all actives have a fitted effect of over 55% in size
Shiga toxin inh: Shiga toxin inhibition; Vero cells, Shiga toxin protein synthesis inhibition reporter; inhibition, % at 38.7 µM; 290,000 tested, 9.2% active; AID 2315; in the data active = inhibition mostly above about 28%, no sharp cut-off; inactive = mostly below about 43%; note: 0% is about no effect
NS1 inh: inhibitors of influenza NS1 protein function | 270,000 tested, 0.4% active | Potency, µM (top dose mostly 46.1 µM), inactives show at the top dose activity, positive = more growth; note: potency is the fitted concentration of half-maximal effect; actives are rising curves; nearly all actives have a fitted effect of over 50% in size
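S. cerevisiae expressing influenza A NS1, grown in glucose, washed, then diluted 1:100 into pH 6.0 -URA galactose medium with 23 nl compound. Growth recovery read as OD600; NS1-free strain serves as control.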
Cycloheximide cs: counter-screen for Shiga toxin inhibitors: cycloheximide protein synthesis inhibition | 300,000 tested, 12% active | AID 2314 | cell reporter, cycloheximide protein synthesis inhibition counterscreen | max response, %; in the data active = max response mostly above about 13%, no sharp cut-off; inactive = mostly below about 14%; note: read at 38.3 µM for the half of the compounds with a filed dose; 0% is about no effect
Starred values were filed as active, the others as inactive; i = inactive; ? = inconclusive; nt = no result shown; + = active, no number; ! = repeats disagree; [ ] = another dose, or the depositor's remark. Only some compounds are listed: those with a hit (about 12% of all), similar ones and a draw of the others. Unless noted, calls come from the whole dose curve.

SMILES | SARS PLpro yeast | Shiga toxin inh | NS1 inh | Cycloheximide cs
COC(=O)Cn1c(=NC(=O)c2ccc([N+](=O)[O-])s2)sc2cc(Br)ccc21 | -26.6% | 39.3 | -31.9% | 15.4*
COc1cccc(CNC(=O)c2ccc3c(c2)N(Cc2ccc(F)cc2Cl)C(=O)c2ccccc2S3)c1 | nt | -2.3 | nt | -7.2
COc1cc(C(=O)N/N=C/c2ccc(OC(=O)c3ccccc3Cl)cc2)ccc1O | -4.0% | 21.6 | -7.7% | 26.1*
COC(=O)c1ccc(NC(=O)C2CCCO2)cc1 (centres undefined) | 1.2% | 35.3* | -6.2% | 37.9*
O=[N+]([O-])C(=C1Nc2ccccc2N1)C(Cl)=C(Cl)Cl | -1.3% | 24.5 | -0.4% | 16.5*
COc1ccc(NC(=O)c2nc3ccccc3s2)cc1 | -14.6% | 24.7* | -14.7% | 90.8*
O=C(O)c1ccccc1C(=O)N1N=C(c2ccccc2)CC1c1ccccc1O (centres undefined) | 3.5% | 67.3* | ? | 52.5*
Cc1cc(C(=O)Nc2ccc3c(c2)OCCO3)c2ccccc2n1 | -5.0% | 79.9* | nt | 21.7*
Cc1c(C(C)(C)C)sc(=NC(=O)c2ccccc2O)n1C | -1.9% | 82.2* | -5.6% | 37.6*
CC1CCN(C(=O)CS(=O)(=O)Cc2ccccc2)CC1 | 1.2% | 77.1* | 3.8% | 35.0*
CCN(CC)Cc1cc(C(=O)O)c(C)o1 | -1.7% | 53.3* | 2.4% | 13.4*
CC(=O)c1sc(NC(=O)c2cccc(C)c2)nc1C | -1.7% | 68.2* | nt | 43.3*
O=C(NCc1ccccc1)c1ccc2c(c1)C(=O)N(Cc1ccncc1)C2=O | -5.1% | -20.4 | -9.5% | -3.0
COc1ccc(-c2ccc(-c3nc4ccc(C)cn4c3NC3CCCCC3)cc2OC)cc1 | -1.8% | nt | nt | nt
COc1ccc(/C=N\Nc2ncc(F)c(N3CCOCC3)n2)cc1OC | 0.9% | 73.3* | -7.3% | 38.7*
Cc1ccc(NC(=O)c2cc(-c3cc(C)c(C)cc3O)n[nH]2)cc1C | 1.2% | 9.2 | -1.6% | 15.5*
Nc1cc(Cl)nc(N/N=C/c2ccccc2[N+](=O)[O-])n1 | 6.2% | 86.6* | 8.6% | 46.8*
Cc1nc2ccc(NC(=O)c3ccco3)cc2nc1C | 11.8% | 58.9* | -5.3% | 17.3*
COc1ccc(S(=O)(=O)Cc2ccc(C(=O)NC3CCCCCC3)o2)cc1 | -2.0% | -3.0 | -13.2% | -1.8
COc1cccc(OCc2nc(-c3ccc(Br)o3)no2)c1 | -12.0% | 47.5 | nt | 28.0*
O=C(c1cnn(-c2ccccc2)c1-n1cccc1)N1CCN(C2CCCCC2)CC1 | 0.0% | -9.8 | -1.4% | -2.4
COc1cc2cc(C)c(SCC(=O)N3CCN(C(=O)c4ccco4)CC3)nc2cc1OC | -1.1% | -3.9 | 1.3% | -4.3
CCOC(=O)c1oc2ccc(Br)cc2c1COC(=O)C1=COCCO1 | 1.4% | nt | nt | nt
COc1ccc(NC(C)=O)cc1S(=O)(=O)NC1CCSc2ccccc21 (centres undefined) | -3.7% | 0.3 | -36.3% | 6.3
CCOC(=O)c1ccc(OCC(=O)c2ccc(O)cc2O)cc1 | -9.0% | 49.8* | -54.6% | 18.3*
SMILES | SARS PLpro yeast | Shiga toxin inh | NS1 inh | Cycloheximide cs
COc1ccc(-c2nc(C#N)c(N3CCC(C)CC3)o2)cc1 | 1.0% | 12.8 | -6.5% | 16.0*
Cc1nc2cc(NC(=O)NCCCO)ccc2o1 | 0.6% | 1.3 | -1.3% | -2.3
Cc1cc(C)n(CCNC(=O)CC2C(=O)NCCN2Cc2ccccc2C(F)(F)F)n1 (centres undefined) | 1.9% | 2.1 | 0.8% | -2.6
CN(CC(=O)Nc1ccc(F)cc1)CC(=O)NC1CCCCC1 | 15.0% | nt | nt | nt
O=C(NC(CO)(CO)CO)c1coc(=O)c(Br)c1 | 2.9% | 1.3 | 10.0% | 9.9
COc1ccc(C(=O)OCCN2C(=O)c3ccccc3C2=O)cc1 | 0.8% | 54.4* | -30.9% | 16.6
Clc1ccc(Cn2nc(-c3ccccc3)nc2-c2ccccc2)cc1 | -8.8% | -4.8 | -7.6% | 7.5
Fc1ccccc1Cc1noc(CN2CCC(OCc3cccnc3)CC2)n1 | -4.0% | 58.8* | -1.5% | 22.3*
COc1ccc(NC(=O)Nc2cc(F)ccc2C)cc1 | 1.3% | 25.2 | -0.8% | 4.0
COc1cccc(N/C=C/C(=O)c2ccc(Cl)cc2)c1 | -4.5% | 92.2* | -16.7% | 62.6*
CCOC(=O)c1cnc(SCc2ccc(C(C)(C)C)cc2)nc1N | -1.2% | -12.2 | 3.3% | -0.8
COc1ccccc1CN1CCN(Cc2nc(-c3cccs3)no2)CC1 | -0.2% | 85.4* | 0.7% | 50.2*
c1ccc(-c2nc(NC3CCCC3)c3ccccc3n2)cc1 | -6.4% | 43.5 | -42.7% | 4.3
CCOc1cc(/C=C2/SC(=S)N(CC3CCCO3)C2=O)ccc1O (centres undefined) | 4.0% | 43.8 | 8.6% | 16.1
CCOC(=O)CSc1nc(C)c2ccccc2n1 | 13.2% | 66.9 | -1.5% | 11.4*
O=C(O)/C=C/C(=O)N1CCN(C(c2ccccc2)c2ccccc2)CC1 | 0.0% | -5.3 | 5.0% | 6.2
Cc1cccc(NC(NC(=O)c2ccccn2)C(Cl)(Cl)Cl)c1 (centres undefined) | ? | -5.0 | -13.7% | -6.0
CCN(CC(=O)Nc1ccc(OC)cc1)C(=O)c1cc(S(=O)(=O)N2CCOCC2)ccc1N1CCCC1 | 0.8% | nt | nt | nt
O=C(Nc1nc2c(s1)CN(Cc1ccccc1)CC2)C1CCC1 | 0.5% | 74.2* | nt | 31.1*
CC(=O)c1cccc(NC(=O)CCC2CCCC2)c1 | -0.7% | i | -169.3% | 25.4*
O=C(Nc1nccs1)c1ccc(COc2ccc(Cl)cc2)o1 | nt | 55.1* | -11.5% | 29.9*
O=C(Nc1ccccc1N1CCOCC1)C1Cc2ccccc2CN1C(=O)c1ccco1 (centres undefined) | 2.0% | -12.8 | 6.3% | -3.2
O=C(CSc1nnnn1C1CCCC1)Nc1ccccc1F | 0.7% | 31.3* | -6.8% | 12.5*
FC(F)(F)c1nc(Sc2ncccc2C(F)(F)F)n[nH]1 | 0.9% | -15.7 | -39.2% | -0.9
COc1ccc(NC(=O)c2ccc3[nH]c(=O)c(=O)[nH]c3c2)c(OC)c1 | -3.3% | -9.5 | -0.2% | 3.4
SMILES | SARS PLpro yeast | Shiga toxin inh | NS1 inh | Cycloheximide cs
Cc1ccc2oc(=O)c3cnn(CC(=O)Nc4cc(-c5cccc(F)c5)no4)c3c2c1 | -5.2% | -7.1 | -11.8% | 1.7
O=C(Nc1ccc(N2CCCC2)c(Cl)c1)c1ccc([N+](=O)[O-])o1 | -24.4% | + | nt | 89.9*
CCNC(=O)CN(c1ccc(Br)c(C)c1)S(C)(=O)=O | 0.3% | -2.5 | -0.4% | 7.1
CCc1ccc(NC(=O)c2cccc(C(=O)Nc3ccc(CC)cc3)n2)cc1 | 3.8% | 42.0 | -4.2% | 13.0
O=C(Nc1cccnc1)c1cc(-c2cccc(Cl)c2)on1 | -6.1% | -14.2 | -22.2% | -1.7
O=C(COC(=O)c1ccc(Cl)s1)c1ccc[nH]1 | 0.1% | 73.2* | nt | 26.6*
C/C(=N\NC(=O)c1nn(C)c(C)c1Br)c1ccc(NC(=O)c2ccoc2C)cc1 | -2.3% | 92.9* | 3.4% | 91.0*
CC(=O)Nc1cccc(-c2csc(Nc3ccccn3)n2)c1 | -23.6% | 90.3* | -35.7% | 44.5*
CC(C)(C)c1ccc(C(=O)Nc2cnccn2)cc1 | -4.1% | 40.7* | -7.1% | 27.5*
CCCC(=O)N1CCN(S(=O)(=O)c2cc(Cl)ccc2OC)CC1 | -10.6% | -8.3 | -2.2% | -0.3
O=C(Oc1cncc(Cl)c1)c1ccco1 | -29.0% | 12.7 | -4.5% | -3.5
COc1ccccc1OCCSc1nc2ccc([N+](=O)[O-])cc2s1 | -2.6% | -11.0 | -11.8% | 10.3*
CCOc1ccc(OCC(=O)OCC(=O)N2CCN(C(=O)c3ccco3)CC2)cc1 | -0.3% | nt | nt | nt
